From PubChem BioAssay
An excerpt weighted towards active compounds, which were near 8% of everything screened.
Marburg entry: blocks Marburg virus binding or cell entry | Marburg virus pseudotype entry/binding inhibition, cell-based | Potency, µM (titrated, usually from 49.2 µM), usual class: inhibitors | 6.5% of 18,000 active | AID 720532
Lassa entry: Lassa virus entry inhibition; Potency, µM (doses to about 49.2 µM), hits mostly inhibitors; Lassa virus pseudotyped entry inhibition, cell-based qHTS; AID 720533; 4.1% of 18,000 active
Numbers stand for hits; n = inactive; u = inconclusive; x = no result given; ! = repeats disagree; [ ] = another dose, or the depositor's remark. Calls come from the whole dose curve; tested in HEK293 cells.

SMILES	Marburg entry	Lassa entry
CC(=O)O[C@@H]1C[C@@]2(C)C(c3ccoc3)C[C@H]3O[C@]32[C@]2(C)C(=O)C(O)=C3C(C)(C)C(=O)C=C[C@]3(C)C12 (stereo not given in full)	8.9µM	8.9µM
C=CCN=C1N[C@H](c2ccc(Br)cc2)C(C(=O)OC)=C(C)N1Cc1ccccc1	n[8.59 µM]	n[8.59 µM]
COC(=O)C1=C[C@@]2(c3ccc(OC)cc3[C@@H](OC)[C@@H]2C)[C@@H]2C=C[C@@H]1C2	n[8.59 µM]	n[8.59 µM]
COc1ccc2c(c1)O[C@H](c1ccc3c(c1)OCO3)[C@@H](OC(=O)NS(=O)(=O)c1ccc(F)cc1)C2=O	n	n
O=C(C=Cc1ccccc1)Nc1cccc(C(=O)NCCCc2ccccc2)c1	n	n
COC(=O)CC=C[C@@H](C)[C@@H](Cc1ccccc1Br)OC	n[8.59 µM]	x
Nc1ccccc1C(=O)C=Cc1ccc2c(c1)OCO2	n[8.59 µM]	n[8.59 µM]
CC(=O)C1=CN(CCC=Cc2ccccc2)C(=O)NC1c1ccccc1 (stereo not given)	u	n[8.59 µM]
CC(=O)OCC(=O)[C@@]1(O)CC[C@H]2[C@@H]3CCC4=CC(=O)CC[C@]4(C)C3=CC[C@@]21C	n	n
c1ccc2c(c1)OC[C@@H](C1=NCCN1)O2	11µM	u
O=C(O)[C@@H](O)[C@H](O)[C@H](O)[C@@H](O)C(=O)O	n	n
O=C1C=C2C=C[C@@H]3C[C@@]2(O1)[C@H]1CCCCN31	14.1µM	u
CCn1c(-c2nonc2N)nc2ccccc21	u	n
ClC1=C(Cl)C(Cl)(C2(Cl)C(Cl)=C(Cl)C(Cl)=C2Cl)C(Cl)=C1Cl	3.2µM	u
COc1cc2c(cc1O)-c1c(O)c(OC)cc3c1[C@H](C2)N(C)CC3	n	n
C=C1CC[C@@]2(O)[C@H]3Cc4ccc(O)c5c4[C@@]2(CCN3CC2CC2)[C@H]1O5	n	n
NC(=O)c1ccc2c(-c3ccnc(NCCCO)n3)c(-c3ccc(F)cc3)nn2c1	u	n
CCC1CN2CCC1CC2[C@@H](Oc1cc2ccccc2c2ccccc12)c1ccnc2ccc(O)cc12 (stereo not given in full)	n[8.59 µM]	n[8.59 µM]
CN1c2ccccc2[C@@]2(O)C(=O)[C@@]1(C)[C@@H]1CCC=C[C@H]12	n[8.59 µM]	n[8.59 µM]
Cc1ccccc1CN1CCSCCS1(=O)=O	u	n
COc1ccc2cc(CCC(C)=O)ccc2c1	n	n
[O-][n+]1ccccc1SSc1cccc[n+]1[O-]	6.3µM	4µM
NC(=NC1C2CC3CC(C2)CC1C3)Nc1ccc(I)cc1 (stereo not given)	11.2µM	8.91µM
COc1ccc(C(=O)c2c(C)n(CCN3CCOCC3)c3ccccc23)cc1	n	n
Oc1[nH]c2ccccc2c1C=Nc1ccc(-n2cncn2)cc1	n	n
SMILES	Marburg entry	Lassa entry
CC(C)C[C@@H]1COc2cccc(NN3CCN(C)CC3)c2S(=O)(=O)N1	n	n
CCN(CC)CCCN=C1NC(c2cccc(F)c2)C(C(=O)OC)=C(C)N1Cc1ccccc1 (stereo not given)	u	n[8.59 µM]
Cc1ccc2nc(CNC(=O)c3cc(NC(=O)c4ccccc4)cc4ncn(C5CCCC5)c34)cn2c1	n	n
COc1ccc(C(OCCN2CCC[C@H](C(=O)O)C2)(c2ccc(OC)cc2)c2ccc(OC)cc2)cc1	n	4.5µM
C=CCN1c2ccccc2[C@]23CCC(=O)N(Cc4ccco4)C2=NC(C(=O)OC)=C(C(=O)OC)[C@H]13	n[8.59 µM]	n[8.59 µM]
CC(C)C[C@H](NC(=O)[C@H](Cc1ccccc1)NC(=O)c1cnccn1)B(O)O	3.5µM	2.8µM
C=C[C@H]1C[C@H]2C=C(C)COP(=O)(O2)O1	n	n
CO/N=C(\C(=O)N[C@@H]1C(=O)N2C(C(=O)[O-])=C(C[n+]3ccc(N)n3CCO)CS[C@H]12)c1csc(N)n1	n	n
CSC[C@H]1CN(CCc2ccccc2)C(=O)[C@H]1CC(=O)Nc1ccc(Br)cc1	n	n
CN(C(=O)COc1nc2ccccc2s1)c1ccccc1	n	n
CSc1ccc(COCC[C@@H]2C[C@H]3C=CCOP(=O)(O2)O3)cc1	n	n
COc1ccc(CCN(C)CCCOc2ccc(S(=O)(=O)c3[nH]c4ccccc4c3C(C)C)cc2)cc1OC	4µM	14µM
CCOC(=O)C1=CN(CCC=C(C)C)C(=O)NC1c1ccccc1 (stereo not given)	n[8.59 µM]	n[8.59 µM]
CCCNC(=O)[C@H]1O[C@@H]1C(=O)N[C@H](C(=O)N1CCC[C@H]1C(=O)OC)[C@@H](C)CC	2.5µM	10µM
COc1cc(C(C)=O)ccc1OCCCN1CCC(c2noc3cc(F)ccc23)CC1	6.3µM	n
